Data published in PubChem BioAssay.
Results filed as inconclusive are left out. Active and inactive are the calls of the source. Cut-off read from the data, not from the text of the source, unless noted: active = response above about 15%; inactive = the rest.

Columns and labels:
[1] = yeast TOR pathway RPL19A-GFP modulators, primary screen, cell-based, S. cerevisiae, multiplex flow cytometry (AID 1862; in the data active = percent of DMSO control GFP below about 86%;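 note: lower values mimic rapamycin by blocking the RPL19A rise seen in DMSO cells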); conditions: S. cerevisiae RPL19A-GFP strain, flow cytometry fluorescence, 3 h; at 10 µM; stronger effect = lower value
[2] = modulators of MEP2-GFP levels in yeast, primary screen, S. cerevisiae, multiplex flow cytometry (AID 1867;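 active = GFP response, as percent of the DMSO control, above the screen-wide mean plus 3 SD, about 139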;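 note: median GFP channel fluorescence of barcode-gated MEP2-GFP cells measured by flow cytometry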); conditions: S. cerevisiae MEP2-GFP strain, 3 h, at 10 µM, stronger effect = higher value, 100% means same as DMSO wells
[3] = modulators of CIT2-GFP expression in yeast, primary screen, S. cerevisiae, GFP fusion, multiplex flow cytometry (AID 1870;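 active = percent response above a set limit, the screen-wide mean plus 3 SD, cut at about 130% in these data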;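 note: barcoded CIT2-GFP strain pooled with four other GFP strains with rapamycin as positive control; median GFP fluorescence per well over plate mean of DMSO wells so 100% = DMSO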); conditions: 3 h, at 10 µM, stronger effect = higher value
[4] = modulators of LAP4-GFP expression in yeast, primary screen, S. cerevisiae, multiplex flow cytometry (AID 1873;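 active = GFP signal, as percent of the solvent control, above the screen mean plus 3 SD, about 149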); conditions: 3 h, at 10 µM, stronger effect = higher value
[5] = modulators of AGP1-GFP expression in yeast TOR pathway, primary screen, cell-based, multiplex flow cytometry, S. cerevisiae (AID 1887;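 active = GFP signal above the screen-wide mean plus 3 SD, that is over about 124.5% of the solvent control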;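 note: AGP1-GFP fusion strain of S. cerevisiae within a five-strain barcoded multiplex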); conditions: 3 h, at 10 µM, stronger effect = higher value
[6] = inhibitors of CD8+ T cell-vesicle binding, pilot screen, LFA-1/ICAM-1 modulator project, MLPCN validation set, flow cytometry (AID 2523;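 active = response below a set limit, under 55% cells CD8-positive and vesicle-bound, and CD8 cells' 90th-percentile brightness under 279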;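 for vesicle binding response: mean PE anti-B7-1 fluorescence of CD8+ cells relative to row control; 100% = QL9-loaded vesicles with DMSO vehicle in the same plate row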); conditions: 2C mouse CD8+ T cells, at 7 µM, stronger effect = lower value; double positive events: measured here: CD8+/vesicle+ event percentage
[7] = target: Integrin beta-1 (Homo sapiens) + Integrin alpha-4 (Homo sapiens) (UniProt P13612+P05556); test: inhibition of HUTS-21 binding to VLA-4, pilot screen, VLA-4 allosteric modulator project, U937 cells, HUTS-21 mAb, flow cytometry, validation set (AID 2674;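 active = inhibition above 50%, about 3 SD of the validation set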;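 note: antibody binding induced by the VLA-4 ligand LDV present at three times its Kd; 0% = LDV ligand with antibody and no compound and 100% = antibody without LDV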); conditions: HUTS-21 LIBS mAb binding, at 6.7 µM, stronger effect = higher value, binding induced by LDV ligand
Chain of Integrin beta-1 (Homo sapiens) + Integrin alpha-4 (Homo sapiens) (P05556 whole entry, looked up): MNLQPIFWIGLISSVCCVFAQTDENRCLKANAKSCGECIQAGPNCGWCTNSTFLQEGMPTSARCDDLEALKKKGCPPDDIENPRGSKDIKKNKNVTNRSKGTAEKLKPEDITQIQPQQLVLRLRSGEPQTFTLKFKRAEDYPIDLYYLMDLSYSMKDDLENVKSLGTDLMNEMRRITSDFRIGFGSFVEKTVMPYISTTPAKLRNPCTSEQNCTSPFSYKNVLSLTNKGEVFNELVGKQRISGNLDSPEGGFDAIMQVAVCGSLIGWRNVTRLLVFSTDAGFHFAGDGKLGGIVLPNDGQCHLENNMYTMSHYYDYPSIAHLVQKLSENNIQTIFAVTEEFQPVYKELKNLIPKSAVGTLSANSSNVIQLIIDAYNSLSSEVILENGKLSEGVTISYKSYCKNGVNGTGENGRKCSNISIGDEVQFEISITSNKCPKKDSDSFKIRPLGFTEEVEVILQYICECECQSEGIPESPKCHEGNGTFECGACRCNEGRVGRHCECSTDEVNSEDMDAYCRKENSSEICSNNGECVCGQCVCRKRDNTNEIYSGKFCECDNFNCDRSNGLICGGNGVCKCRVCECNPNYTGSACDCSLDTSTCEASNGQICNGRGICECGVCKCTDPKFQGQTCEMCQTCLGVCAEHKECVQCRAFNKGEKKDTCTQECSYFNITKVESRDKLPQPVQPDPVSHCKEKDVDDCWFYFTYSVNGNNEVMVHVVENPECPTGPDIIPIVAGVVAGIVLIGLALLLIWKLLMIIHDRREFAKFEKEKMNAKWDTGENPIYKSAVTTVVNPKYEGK
Chain of Integrin beta-1 (Homo sapiens) + Integrin alpha-4 (Homo sapiens) (P13612 whole entry, looked up): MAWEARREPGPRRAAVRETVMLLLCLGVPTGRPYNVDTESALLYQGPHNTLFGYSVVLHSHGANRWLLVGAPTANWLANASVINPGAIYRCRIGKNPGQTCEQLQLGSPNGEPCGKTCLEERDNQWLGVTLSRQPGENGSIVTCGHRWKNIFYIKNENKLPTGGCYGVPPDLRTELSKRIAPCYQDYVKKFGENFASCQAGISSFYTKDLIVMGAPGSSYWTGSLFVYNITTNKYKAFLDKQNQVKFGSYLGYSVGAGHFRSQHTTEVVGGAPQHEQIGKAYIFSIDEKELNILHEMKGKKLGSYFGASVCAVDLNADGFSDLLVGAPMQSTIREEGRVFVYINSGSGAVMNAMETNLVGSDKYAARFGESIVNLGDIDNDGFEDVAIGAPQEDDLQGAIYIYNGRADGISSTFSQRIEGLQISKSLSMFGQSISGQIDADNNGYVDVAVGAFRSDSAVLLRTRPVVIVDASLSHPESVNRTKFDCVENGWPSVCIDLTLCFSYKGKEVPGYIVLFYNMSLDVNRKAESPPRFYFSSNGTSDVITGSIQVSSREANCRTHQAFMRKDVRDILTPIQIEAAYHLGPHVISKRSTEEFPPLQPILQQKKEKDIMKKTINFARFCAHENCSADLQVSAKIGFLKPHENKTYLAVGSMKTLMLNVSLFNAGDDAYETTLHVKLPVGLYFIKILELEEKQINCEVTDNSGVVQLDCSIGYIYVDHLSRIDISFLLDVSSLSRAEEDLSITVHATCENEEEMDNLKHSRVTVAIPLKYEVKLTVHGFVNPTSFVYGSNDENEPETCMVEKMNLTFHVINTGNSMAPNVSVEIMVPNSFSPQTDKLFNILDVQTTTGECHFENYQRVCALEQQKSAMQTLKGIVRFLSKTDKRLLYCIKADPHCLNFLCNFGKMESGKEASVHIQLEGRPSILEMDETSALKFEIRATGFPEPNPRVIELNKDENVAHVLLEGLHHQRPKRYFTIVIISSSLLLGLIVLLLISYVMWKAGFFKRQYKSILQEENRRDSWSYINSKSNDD

[8] = superoxide lowering in aged yeast cells, pilot screen, validation compound set (AID 2706;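 active = superoxide response below 65% of plate, a cut near 3 SD across the whole screen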;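 note: yeast exposed to compound for one week at 30 degrees C before staining; 100% = mean of all compound wells on the same plate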); conditions: S. cerevisiae aging, superoxide DHE fluorescence; at 10 µM; stronger effect = lower value
[9] = target: Beta-adrenergic receptor kinase 1 (Homo sapiens) (UniProt P25098); test: GRK2 binders displacing RNA aptamer, biochemical, validation, human GRK2, bead flow cytometry (AID 488806;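 active = aptamer binding inhibition above 30%, about 3 SD of noise from non-fluorescent compounds; inactive = inhibition at or below 30%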); conditions: bead-bound GRK2, FAM-aptamer displacement, at 10 µM, stronger effect = higher value
Chain of Beta-adrenergic receptor kinase 1 (Homo sapiens) (P25098 whole entry, looked up): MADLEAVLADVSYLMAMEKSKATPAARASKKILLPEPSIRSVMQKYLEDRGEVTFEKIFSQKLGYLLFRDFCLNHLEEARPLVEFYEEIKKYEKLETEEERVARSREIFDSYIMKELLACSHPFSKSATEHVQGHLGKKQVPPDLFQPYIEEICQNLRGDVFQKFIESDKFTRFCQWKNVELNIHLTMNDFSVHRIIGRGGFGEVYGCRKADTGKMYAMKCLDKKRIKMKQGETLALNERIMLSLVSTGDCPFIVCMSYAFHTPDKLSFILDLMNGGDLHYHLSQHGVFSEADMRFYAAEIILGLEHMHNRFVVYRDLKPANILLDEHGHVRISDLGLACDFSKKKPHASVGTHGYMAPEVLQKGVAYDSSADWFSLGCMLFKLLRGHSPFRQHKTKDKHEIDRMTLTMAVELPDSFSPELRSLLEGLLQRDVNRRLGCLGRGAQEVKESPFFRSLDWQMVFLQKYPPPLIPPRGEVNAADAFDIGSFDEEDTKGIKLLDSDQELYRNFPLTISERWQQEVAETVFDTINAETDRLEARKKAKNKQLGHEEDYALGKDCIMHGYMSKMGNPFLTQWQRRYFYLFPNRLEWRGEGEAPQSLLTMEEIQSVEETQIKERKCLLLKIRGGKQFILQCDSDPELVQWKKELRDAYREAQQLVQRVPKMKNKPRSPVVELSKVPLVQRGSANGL

[10] = target: Beta-2 adrenergic receptor (Homo sapiens) (UniProt P07550); test: beta2AR agonists driving receptor internalization, pilot screen, cell-based, FAP fluorogen, flow cytometry, validation set (AID 504459;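 active = percent response above 42, roughly 3 SD of non-fluorescent test compounds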;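 note: agonist-driven loss of surface beta2AR via internalization measured by FAP dye flow cytometry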); conditions: Am2.2-beta2AR cells, FAP surface receptor flow cytometry; at 10 µM; stronger effect = higher value
Chain of Beta-2 adrenergic receptor (Homo sapiens) (P07550 whole entry, looked up): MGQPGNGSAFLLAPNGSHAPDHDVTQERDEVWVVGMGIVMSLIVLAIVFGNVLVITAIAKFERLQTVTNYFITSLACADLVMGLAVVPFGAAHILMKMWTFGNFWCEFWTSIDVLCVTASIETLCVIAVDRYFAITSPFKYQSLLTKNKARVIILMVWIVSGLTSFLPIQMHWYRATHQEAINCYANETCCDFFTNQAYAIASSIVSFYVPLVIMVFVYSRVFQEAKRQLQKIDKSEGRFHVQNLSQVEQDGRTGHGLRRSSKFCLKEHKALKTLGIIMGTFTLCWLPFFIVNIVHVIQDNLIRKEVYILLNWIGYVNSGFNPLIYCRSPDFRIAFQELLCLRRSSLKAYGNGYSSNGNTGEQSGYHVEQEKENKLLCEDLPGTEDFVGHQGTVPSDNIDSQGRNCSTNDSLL

[11] = target: AP-2 complex subunit beta (Homo sapiens) (UniProt P63010); test: inhibitors of arrestin peptide binding to AP2, pilot screen, biochemical, validation set, GST-AP2 beads, flow cytometry (AID 504541;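 active = inhibition above 54%, about 3 SD of non-fluorescent compounds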;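 note: AP2 carries R879A mutation and is captured from E. coli lysate; bead-bound FITC arrestin peptide fluorescence measuring arrestin peptide binding to AP2; 0% = DMSO wells and 100% = excess unlabeled arrestin peptide control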); conditions: FITC arrestin peptide, at 10 µM, stronger effect = higher value, AP2 beta2 appendage fragment, R879A mutant
Chain of AP-2 complex subunit beta (Homo sapiens) (P63010 whole entry, looked up, the tested form may be a part, one chain of several): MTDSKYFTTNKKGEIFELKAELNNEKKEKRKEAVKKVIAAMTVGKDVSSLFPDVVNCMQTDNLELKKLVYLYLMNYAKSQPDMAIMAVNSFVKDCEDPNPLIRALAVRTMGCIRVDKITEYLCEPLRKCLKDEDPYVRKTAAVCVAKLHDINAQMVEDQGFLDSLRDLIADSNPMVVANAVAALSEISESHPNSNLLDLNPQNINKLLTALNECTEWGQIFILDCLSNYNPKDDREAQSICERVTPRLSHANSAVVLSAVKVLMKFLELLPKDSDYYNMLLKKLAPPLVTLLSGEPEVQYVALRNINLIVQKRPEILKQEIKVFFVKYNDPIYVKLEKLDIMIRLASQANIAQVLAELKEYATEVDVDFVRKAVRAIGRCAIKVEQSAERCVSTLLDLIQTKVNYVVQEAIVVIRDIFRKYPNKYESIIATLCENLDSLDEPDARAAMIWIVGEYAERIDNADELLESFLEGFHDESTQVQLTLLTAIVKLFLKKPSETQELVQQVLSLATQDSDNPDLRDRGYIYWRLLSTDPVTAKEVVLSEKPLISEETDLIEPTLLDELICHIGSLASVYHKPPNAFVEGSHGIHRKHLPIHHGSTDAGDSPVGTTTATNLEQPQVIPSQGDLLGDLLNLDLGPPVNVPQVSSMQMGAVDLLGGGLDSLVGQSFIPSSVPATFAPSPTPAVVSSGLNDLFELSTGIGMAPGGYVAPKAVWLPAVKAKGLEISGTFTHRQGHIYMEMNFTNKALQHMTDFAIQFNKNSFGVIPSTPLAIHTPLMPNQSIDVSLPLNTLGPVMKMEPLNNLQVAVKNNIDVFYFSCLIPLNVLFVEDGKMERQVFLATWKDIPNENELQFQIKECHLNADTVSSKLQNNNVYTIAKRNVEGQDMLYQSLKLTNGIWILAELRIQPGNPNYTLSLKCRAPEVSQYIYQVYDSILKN

[12] = yeast V-ATPase proton transport modulators, S. cerevisiae, pHLuorin, HTS validation (AID 504600);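 note: plate controls were DMSO for no effect and reference compound for full effect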; conditions: S. cerevisiae pHLuorin cytosolic pH, at 10 µM, stronger effect = higher value
[13] = tested on: anti-desmoglein-3 scFv antibody binding to human DSG3; test: inhibitors of anti-DSG3 scFv binding to DSG3, pilot screen, biochemical, validation compound set, bead-based, flow cytometry (AID 588368;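 active = binding below the plate cutoff, the plate median minus 3 SD, with a reading above zero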;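 note: signal is the median channel fluorescence of bead-bound GFP antibody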); conditions: Protein G beads, DSG3-Fc, scFv-GFP binding, at 10 µM, stronger effect = lower value
[14] = inhibitors of fungal efflux pumps CDR1, CDR2, MDR1, pilot screen, validation compound set, multiplex, phenotypic (AID 588506;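 active = efflux inhibition above 0.42, the validation set average plus 4 SD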;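 note: Nile Red retained in cells so higher fluorescence means more efflux inhibition; 0 = negative control wells and 1 = enniatin B 25 µM full block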); conditions: S. cerevisiae pump-expressing triplex, Nile Red efflux flow cytometry; at 10 µM; stronger effect = higher value; the pumps come from Candida albicans
[15] = target: ATP-binding cassette sub-family B member 6 (Homo sapiens) (UniProt Q9NP58); test: ABCB6 transporter inhibitors, pilot screen, K562-ABCB6 cells, flow cytometry, validation set (AID 588550;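 active = inhibition above the screen-wide mean plus 3 SD, about 51%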;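 note: 0% = DMSO wells and 100% = benzethonium chloride 70 µM positive control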); conditions: K562-ABCB6 porphyrin accumulation, 1 h, at 10 µM, stronger effect = higher value
Chain of ATP-binding cassette sub-family B member 6 (Homo sapiens) (Q9NP58 whole entry, looked up): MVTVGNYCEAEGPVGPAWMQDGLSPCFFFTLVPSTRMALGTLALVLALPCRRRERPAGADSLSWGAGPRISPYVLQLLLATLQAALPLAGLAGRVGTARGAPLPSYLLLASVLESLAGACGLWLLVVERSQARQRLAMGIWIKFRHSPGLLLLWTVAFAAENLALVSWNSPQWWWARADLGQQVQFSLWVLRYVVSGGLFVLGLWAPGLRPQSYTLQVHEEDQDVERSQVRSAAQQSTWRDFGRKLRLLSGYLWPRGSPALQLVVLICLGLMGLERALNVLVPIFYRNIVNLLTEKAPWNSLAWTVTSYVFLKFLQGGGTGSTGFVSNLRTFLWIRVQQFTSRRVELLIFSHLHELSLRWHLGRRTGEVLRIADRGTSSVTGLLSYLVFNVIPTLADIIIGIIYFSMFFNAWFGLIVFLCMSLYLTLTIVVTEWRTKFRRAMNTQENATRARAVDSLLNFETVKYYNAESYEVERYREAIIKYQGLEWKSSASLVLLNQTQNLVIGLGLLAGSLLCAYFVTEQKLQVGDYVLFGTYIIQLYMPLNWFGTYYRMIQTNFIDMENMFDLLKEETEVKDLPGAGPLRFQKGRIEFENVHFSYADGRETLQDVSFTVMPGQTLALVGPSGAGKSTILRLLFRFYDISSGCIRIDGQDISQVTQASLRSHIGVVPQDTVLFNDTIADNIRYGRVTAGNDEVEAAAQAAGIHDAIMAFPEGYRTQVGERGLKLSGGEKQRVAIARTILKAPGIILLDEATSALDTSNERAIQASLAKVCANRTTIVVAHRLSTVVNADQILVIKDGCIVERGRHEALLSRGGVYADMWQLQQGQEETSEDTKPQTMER

[16] = promoters of myeloid differentiation in arrested cells, primary screen, cell-based, GFP/MAC1 double positive, flow cytometry, validation set (AID 588685;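 active = differentiation response of at least 50%, scaled between solvent and reference control, from cells with both markers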;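 note: compound exposure lasts four days before antibody staining and flow analysis; 0% = DMSO wells and 100% = 5 µM fulvestrant positive control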); conditions: ER-HoxA9 marrow cells, stronger effect = higher value, normalized: vehicle 0, fulvestrant 100

CC(=O)C1=C(O)C(=O)N(Cc2cccnc2)C1c1ccc(C(C)C)cc1 (stereo unspecified)
inactive: percent of DMSO control GFP [1] 97.5% | GFP response vs DMSO [2] 109% | percent response of DMSO control [3] 100% | GFP response vs DMSO [4] 113% | GFP response, % of DMSO [5] 104% | vesicle binding response [6] 152% | inhibition [7] -6.23% | superoxide response (% of plate) [8] 84.1% | aptamer binding inhibition [9] -1% | response [10] -27.3% | inhibition [11] 5.98% | response [12] 2.79% | binding (% of control) [13] 102% | efflux inhibition (fraction of control) [14] 0.08 | inhibition [15] 1% | differentiation response [16] -5.97%
59.9%: double positive events [6]

CC(=O)OC1c2c(ccc3ccc(=O)oc23)OC(C)(C)C1OC(=O)CC(C)C (stereo unspecified)
64.2%: double positive events [6]
inactive: percent of DMSO control GFP [1] 103% | GFP response vs DMSO [2] 99.3% | percent response of DMSO control [3] 104% | GFP response vs DMSO [4] 98% | GFP response, % of DMSO [5] 94.2% | vesicle binding response [6] 1500% | inhibition [7] 19.3% | superoxide response (% of plate) [8] 90.3% | aptamer binding inhibition [9] 3% | response [10] -25.3% | inhibition [11] 1.97% | response [12] -1.96% | binding (% of control) [13] 100% | efflux inhibition (fraction of control) [14] 0.24 | inhibition [15] 15% | differentiation response [16] -3.67%

CCOc1ccc(C(=O)C(C)=O)c(OCC)c1
inactive: percent of DMSO control GFP [1] 101% | GFP response vs DMSO [2] 99.7% | percent response of DMSO control [3] 104% | GFP response vs DMSO [4] 100% | GFP response, % of DMSO [5] 105% | vesicle binding response [6] 211% | inhibition [7] -1.09% | superoxide response (% of plate) [8] 105% | aptamer binding inhibition [9] 2% | response [10] -2.34% | inhibition [11] -2.17% | response [12] 1.92% | binding (% of control) [13] 97% | efflux inhibition (fraction of control) [14] -0.02 | inhibition [15] 19% | differentiation response [16] -13.3%
64.3%: double positive events [6]

O=C(O)C1CSC(c2ccc3c(c2)OCO3)N1 (stereo unspecified)
61.8%: double positive events [6]
inactive: percent of DMSO control GFP [1] 93.9% | GFP response vs DMSO [2] 121% | percent response of DMSO control [3] 101% | GFP response vs DMSO [4] 78.7% | GFP response, % of DMSO [5] 90.3% | vesicle binding response [6] 197% | inhibition [7] -7.12% | superoxide response (% of plate) [8] 86.1% | aptamer binding inhibition [9] 3% | response [10] -4.07% | inhibition [11] -4.96% | response [12] 0.02% | binding (% of control) [13] 105% | efflux inhibition (fraction of control) [14] -0.2 | inhibition [15] 9% | differentiation response [16] -4.91%

N=c1c[n+](N2CCOCC2)[n-]o1
inactive: percent of DMSO control GFP [1] 102% | GFP response vs DMSO [2] 106% | percent response of DMSO control [3] 112% | GFP response vs DMSO [4] 89.4% | GFP response, % of DMSO [5] 96.2% | vesicle binding response [6] 236% | inhibition [7] 13% | superoxide response (% of plate) [8] 92.1% | aptamer binding inhibition [9] 3% | response [10] -6.36% | inhibition [11] 3.46% | response [12] -0.08% | binding (% of control) [13] 95.1% | efflux inhibition (fraction of control) [14] -0.07 | inhibition [15] 9% | differentiation response [16] 7.09%
65%: double positive events [6]

O=C(NCc1ccco1)/C(=C\C=C\c1ccccc1)NC(=O)c1ccccc1Br
60.6%: double positive events [6]
inactive: percent of DMSO control GFP [1] 108% | GFP response vs DMSO [2] 107% | percent response of DMSO control [3] 110% | GFP response vs DMSO [4] 110% | GFP response, % of DMSO [5] 106% | vesicle binding response [6] 139% | inhibition [7] -14.5% | superoxide response (% of plate) [8] 95.8% | aptamer binding inhibition [9] 0% | response [10] 12.9% | inhibition [11] 5.44% | response [12] 1.56% | binding (% of control) [13] 104% | efflux inhibition (fraction of control) [14] -0.045 | inhibition [15] -4% | differentiation response [16] -3.11%

Cn1cc(C2N3CC4(C)CN2CC(C)(C3)C4=O)c2ccccc21 (stereo unspecified)
50.6%: double positive events [6]
inactive: percent of DMSO control GFP [1] 102% | GFP response vs DMSO [2] 107% | percent response of DMSO control [3] 98.9% | GFP response vs DMSO [4] 94% | GFP response, % of DMSO [5] 104% | vesicle binding response [6] 485% | inhibition [7] 0.58% | superoxide response (% of plate) [8] 101% | aptamer binding inhibition [9] 2% | response [10] -3.83% | inhibition [11] -3.74% | response [12] -6.53% | binding (% of control) [13] 95.1% | efflux inhibition (fraction of control) [14] -0.01 | inhibition [15] -4% | differentiation response [16] -7.57%

O=C(CCCn1c(=O)oc2ccccc21)N1CCN(c2ccc(F)cc2)CC1
46.7%: double positive events [6]
active: vesicle binding response [6] 9.2%
inactive: percent of DMSO control GFP [1] 101% | GFP response vs DMSO [2] 93% | percent response of DMSO control [3] 103% | GFP response vs DMSO [4] 77.7% | GFP response, % of DMSO [5] 91.4% | inhibition [7] -1.79% | superoxide response (% of plate) [8] 111% | aptamer binding inhibition [9] 1% | response [10] 10.4% | inhibition [11] -3.97% | response [12] 1.31% | binding (% of control) [13] 102% | efflux inhibition (fraction of control) [14] 0.15 | inhibition [15] 9% | differentiation response [16] -26.4%
